In PubChem BioAssay (NCATS) one finds Potency and outcome data, which are given here for 3 compounds.

The target in test [1] is Cytochrome P450 2C19 (Homo sapiens) (UniProt P33261). Description: qHTS Assay for Inhibitors and Substrates of Cytochrome P450 2C19 (AID 899). Further: potency means the concentration at half of the fitted maximal effect; nearly all actives have a fitted effect of over 60% in size. To be noted: recombinant CYP2C19, luciferin-H EGE luminescence; series mostly up to 57.1 µM. Put shortly:
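5nM enzyme + 10uM Luciferin-H EGE (=KM), 50mM KPO4; cpd pin-transferred, 10 min 37C; NADPH regen, 60 min 37C; stopped w/ luciferin detection reagent, 20 min; luminescence. Normalized to 57uM ketoconazole (AC100).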
A general note: In qHTS, concentration-response curves come from the screen itself.

Test [2] deals with Cytochrome P450 3A4 (Homo sapiens) (UniProt P08684). Description: qHTS Assay for Inhibitors and Substrates of Cytochrome P450 3A4 (AID 884). Further: potency means the concentration at half of the fitted maximal effect; nearly all actives have a fitted effect of over 50% in size. The following applies: recombinant CYP3A4, Luciferin-PPXE luminescence; series mostly up to 57.1 µM. Put shortly:
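Luminescent readout of luciferin produced by CYP3A4 (20 nM) dealkylation of Luciferin-PPXE, 25 uM (its KM). NADPH-driven reaction ran 60 min at RT after 10 min compound preincubation; data scaled to 57 uM ketoconazole as 100% inhibition.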

Test [3] addresses ATP-dependent 6-phosphofructokinase (Trypanosoma brucei brucei) (UniProt O15648). Briefly: qHTS Assay to Find Inhibitors of T. brucei phosphofructokinase: hit validation (AID 492961).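 Further: luminescence reports ADP formed as PFK phosphorylates fructose-6-phosphate with ATP.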 The following applies: T. brucei PFK, ADP-Glo luminescence; series mostly up to 51.4 µM. Put shortly:
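In this biochemical qHTS validation, titrated compounds were tested against 1.25 nM PFK with 0.1 mM ATP and 0.5 mM F6P. Percent activity came from controls lacking or containing enzyme.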

For test [4], the target named is Rap guanine nucleotide exchange factor 3 (Homo sapiens) (UniProt O95398). Briefly: Confirmatory qHTS for antagonist of cAMP-regulated guanine nucleotide exchange factor 3 (EPAC1) (AID 1645880). Further: nearly all actives have a fitted effect of over 55% in size. To be noted: EPAC1 Rap1B-BODIPY-GDP exchange, fluorescence; series mostly up to 115 µM. Put shortly: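 Released BODIPY-GDP fluoresces less than Rap1-bound BODIPY-GDP; the signal is followed at 480/540 nm at 5-min intervals over 30 min, after 5 min at room temperature. Reactions contain 100 nM EPAC1, 250 nM RAP1B-BODIPY-GDP and 50 uM GDP; results are normalized to ATA and DMSO.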
Rap guanine nucleotide exchange factor 3 (Homo sapiens), sequence (O95398 whole entry, looked up): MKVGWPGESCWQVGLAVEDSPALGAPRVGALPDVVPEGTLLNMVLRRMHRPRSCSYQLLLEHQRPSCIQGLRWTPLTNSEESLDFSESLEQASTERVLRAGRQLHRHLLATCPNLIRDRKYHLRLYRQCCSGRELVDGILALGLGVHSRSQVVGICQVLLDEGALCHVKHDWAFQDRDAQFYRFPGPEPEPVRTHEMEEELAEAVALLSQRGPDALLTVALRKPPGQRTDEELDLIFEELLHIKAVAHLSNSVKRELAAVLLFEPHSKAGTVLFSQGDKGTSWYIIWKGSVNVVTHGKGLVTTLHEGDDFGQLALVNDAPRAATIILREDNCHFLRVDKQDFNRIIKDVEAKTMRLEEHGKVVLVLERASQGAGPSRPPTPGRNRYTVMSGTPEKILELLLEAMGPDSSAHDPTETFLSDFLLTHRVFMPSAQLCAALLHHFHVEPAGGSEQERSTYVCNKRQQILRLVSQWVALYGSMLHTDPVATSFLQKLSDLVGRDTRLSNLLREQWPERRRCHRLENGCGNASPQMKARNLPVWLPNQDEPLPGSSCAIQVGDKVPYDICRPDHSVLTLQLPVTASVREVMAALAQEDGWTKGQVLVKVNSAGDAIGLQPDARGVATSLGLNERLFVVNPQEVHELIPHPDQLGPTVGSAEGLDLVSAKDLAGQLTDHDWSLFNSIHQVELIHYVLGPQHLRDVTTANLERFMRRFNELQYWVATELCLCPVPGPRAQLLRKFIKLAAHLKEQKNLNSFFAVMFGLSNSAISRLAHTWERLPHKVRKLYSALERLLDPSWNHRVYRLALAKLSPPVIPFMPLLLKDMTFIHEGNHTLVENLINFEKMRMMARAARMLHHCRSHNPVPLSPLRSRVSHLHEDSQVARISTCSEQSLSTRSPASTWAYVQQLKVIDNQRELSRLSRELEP

Test [5] has the same target. Description: Counterscreen qHTS for antagonist of cAMP-regulated guanine nucleotide exchange factor 3 (EPAC1) (AID 1645888). To be noted: Rap1B-BODIPY-GDP nucleotide exchange, fluorescence; series mostly up to 30.8 µM. Put shortly: (§1)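 Rap1B-BODIPY-GDP 250 nM + GDP 50 uM; cpds 7-pt, final 9.74 nM–152 uM (activator mode) or from 7.32 nM upwards (inhibitor mode); RT; FI 480/540 nm at 5 and 30 min, then ± cAMP, reread.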

Test [6] has the same target. Briefly: Counterscreen qHTS for agonist of cAMP-regulated guanine nucleotide exchange factor 3 (EPAC1) (AID 1645889). Further: nearly all actives have a fitted effect of over 40% in size. The following applies: EPAC1 Rap1B-BODIPY-GDP exchange, fluorescence; series mostly up to 154 µM. Put shortly: as §1
(In general: Counterscreens check selectivity or assay interference.)

Test [7] has as its system AS120. Description: qHTS profiling for inhibitors of Plasmodium falciparum proliferation (AID 504749). Further: nearly all actives have a fitted effect of over 60% in size. The following applies: P. falciparum in erythrocytes, SYBR Green DNA, 72 h; series mostly up to 28.7 µM. Put shortly:
(§2)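 SYBR Green fluorescence of parasite DNA, read after lysis and overnight dark incubation, measured growth over 72 h in erythrocyte culture at 0.3% parasitemia and 2.5% hematocrit. Data normalised to DMSO and 0.29 uM artemisinin, with plate-drift correction.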

The subject of test [8] is ATS189. Described as above. To be noted: P. falciparum in erythrocytes, SYBR Green DNA, 72 h; series mostly up to 28.7 µM. Put shortly:
as §2

In test [9] the test system is CP191. The test is described as above. The following applies: P. falciparum in erythrocytes, SYBR Green DNA, 72 h; series mostly up to 28.7 µM. Put shortly: as §2
Test [10] relates to CP192. The test is described as above. To be noted: P. falciparum in erythrocytes, SYBR Green DNA, 72 h; series mostly up to 28.7 µM. Put shortly:
as §2

The test system of test [11] is CP194. The test is described as above. To be noted: P. falciparum in erythrocytes, SYBR Green DNA, 72 h; series mostly up to 28.7 µM. Put shortly:
as §2

The test system of test [12] is CP201. The test is described as above. To be noted: P. falciparum in erythrocytes, SYBR Green DNA, 72 h; series mostly up to 28.7 µM. Put shortly: as §2
For test [13], the system named is CP203. The test is described as above. The following applies: P. falciparum in erythrocytes, SYBR Green DNA, 72 h; series mostly up to 28.7 µM. Put shortly: as §2
In test [14] the test system is CP247. The description is as above. The following applies: P. falciparum in erythrocytes, SYBR Green DNA, 72 h; series mostly up to 28.7 µM. Put shortly:
as §2

For test [15], the system named is CP291. The description is as above. To be noted: P. falciparum in erythrocytes, SYBR Green DNA, 72 h; series mostly up to 28.7 µM. Put shortly:
as §2

Test [16] concerns DFO2036. The description is as above. The following applies: P. falciparum in erythrocytes, SYBR Green DNA, 72 h; series mostly up to 28.7 µM. Put shortly: as §2
For test [17], the system named is P94_40. The test is described as above. To be noted: P. falciparum in erythrocytes, SYBR Green DNA, 72 h; series mostly up to 28.7 µM. Put shortly:
as §2

The test system of test [18] is PC49. The test is described as above. The following applies: P. falciparum in erythrocytes, SYBR Green DNA, 72 h; series mostly up to 28.7 µM. Put shortly:
as §2

Test [19] concerns TAB113. The test is described as above. The following applies: P. falciparum in erythrocytes, SYBR Green DNA, 72 h; series mostly up to 28.7 µM. Put shortly:
as §2

In test [20] the test system is W2. The description is as above. To be noted: P. falciparum in erythrocytes, SYBR Green DNA, 72 h; series mostly up to 28.7 µM. Put shortly:
as §2

Inconclusive results are not listed. Activity calls are given as the source filed them. The call rests on the fitted dose curve; in most records, active means well fitted curve in the direction sought with a large enough effect; inconclusive means small, poorly fitted or top-dose-only effect, or another doubt; inactive means no such curve, though single readings can be large; an effect the other way counts as inactive or inconclusive.

ATP-dependent 6-phosphofructokinase (Trypanosoma brucei brucei), sequence (O15648 whole entry, looked up): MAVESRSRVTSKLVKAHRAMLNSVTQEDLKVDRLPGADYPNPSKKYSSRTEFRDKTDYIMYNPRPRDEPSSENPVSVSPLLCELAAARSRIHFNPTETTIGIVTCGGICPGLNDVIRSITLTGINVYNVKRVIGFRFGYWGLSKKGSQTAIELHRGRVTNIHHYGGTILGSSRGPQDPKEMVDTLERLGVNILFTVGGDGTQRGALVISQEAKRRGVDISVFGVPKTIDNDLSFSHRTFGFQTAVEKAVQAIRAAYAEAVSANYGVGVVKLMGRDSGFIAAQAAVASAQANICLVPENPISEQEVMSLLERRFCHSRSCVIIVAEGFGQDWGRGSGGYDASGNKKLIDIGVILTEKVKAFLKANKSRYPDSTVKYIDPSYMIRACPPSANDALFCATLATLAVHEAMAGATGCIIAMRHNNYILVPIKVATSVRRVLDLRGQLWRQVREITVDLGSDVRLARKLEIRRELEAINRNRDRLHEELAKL
Cytochrome P450 3A4 (Homo sapiens), sequence (P08684 whole entry, looked up): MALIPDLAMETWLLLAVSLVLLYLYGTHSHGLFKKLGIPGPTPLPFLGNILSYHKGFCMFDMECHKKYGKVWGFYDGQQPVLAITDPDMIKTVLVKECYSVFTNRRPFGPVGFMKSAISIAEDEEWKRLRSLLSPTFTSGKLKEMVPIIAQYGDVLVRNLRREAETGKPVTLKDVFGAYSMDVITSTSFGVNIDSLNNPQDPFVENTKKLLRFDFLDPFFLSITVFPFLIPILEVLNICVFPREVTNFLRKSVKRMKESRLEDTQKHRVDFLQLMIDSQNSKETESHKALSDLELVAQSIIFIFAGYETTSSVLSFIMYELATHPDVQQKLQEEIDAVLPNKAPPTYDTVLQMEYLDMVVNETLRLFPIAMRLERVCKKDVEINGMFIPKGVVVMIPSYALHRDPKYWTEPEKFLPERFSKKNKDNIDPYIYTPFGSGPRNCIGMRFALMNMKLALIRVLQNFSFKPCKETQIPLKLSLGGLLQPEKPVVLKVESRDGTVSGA
Cytochrome P450 2C19 (Homo sapiens), sequence (P33261 whole entry, looked up): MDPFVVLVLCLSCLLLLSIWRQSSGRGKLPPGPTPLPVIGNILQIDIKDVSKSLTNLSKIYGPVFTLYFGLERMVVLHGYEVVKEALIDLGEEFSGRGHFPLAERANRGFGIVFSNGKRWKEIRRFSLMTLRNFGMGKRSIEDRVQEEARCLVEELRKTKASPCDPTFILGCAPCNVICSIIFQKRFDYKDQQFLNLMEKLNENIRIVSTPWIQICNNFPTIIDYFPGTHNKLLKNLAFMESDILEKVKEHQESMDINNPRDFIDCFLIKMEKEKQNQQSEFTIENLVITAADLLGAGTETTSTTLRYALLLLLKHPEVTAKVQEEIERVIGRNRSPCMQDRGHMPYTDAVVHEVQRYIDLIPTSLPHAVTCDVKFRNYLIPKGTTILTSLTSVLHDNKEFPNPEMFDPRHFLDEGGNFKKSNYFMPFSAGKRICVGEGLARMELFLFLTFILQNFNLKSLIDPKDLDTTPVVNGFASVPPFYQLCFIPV

For `CC(C)=CCc1c2c(c3occ(-c4ccc(O)c(O)c4)c(=O)c3c1O)C=CC(C)(C)O2`, the Potency in [1] is 2 µM (active).

Take `O=C1CC(c2ccc(O)cc2)Oc2ccccc21` (stereo not given): the Potency in test [2] is 25.1 µM (active).

In the case of `CC(/C=C1\SC(=S)N(CC(=O)O)C1=O)=C\c1ccccc1`, the compound was classed as inactive in test [3], in test [5] and in test [6]. Also, the Potency entry in [4], in test [7], in [8], in [9], in [10] and in test [11] was “inactive” throughout. The Potency entry in test [12], in [13], in [14], in test [15], in test [16] and in [17] was “inactive” throughout. The Potency entry in [18], in [19] and in [20] was “inactive” each time.
